By inhibition is commonly meant the change of the read-out against control, counted positive when it falls.

Assay [1] deals with MAP/microtubule affinity-regulating kinase 3 (Homo sapiens) (UniProt P27448). The note with it: at 1 µM.
Assay [2] addresses T1, MAP/microtubule affinity-regulating kinase 4 (Homo sapiens) (UniProt Q96L34).
T1 sequence (whole entry): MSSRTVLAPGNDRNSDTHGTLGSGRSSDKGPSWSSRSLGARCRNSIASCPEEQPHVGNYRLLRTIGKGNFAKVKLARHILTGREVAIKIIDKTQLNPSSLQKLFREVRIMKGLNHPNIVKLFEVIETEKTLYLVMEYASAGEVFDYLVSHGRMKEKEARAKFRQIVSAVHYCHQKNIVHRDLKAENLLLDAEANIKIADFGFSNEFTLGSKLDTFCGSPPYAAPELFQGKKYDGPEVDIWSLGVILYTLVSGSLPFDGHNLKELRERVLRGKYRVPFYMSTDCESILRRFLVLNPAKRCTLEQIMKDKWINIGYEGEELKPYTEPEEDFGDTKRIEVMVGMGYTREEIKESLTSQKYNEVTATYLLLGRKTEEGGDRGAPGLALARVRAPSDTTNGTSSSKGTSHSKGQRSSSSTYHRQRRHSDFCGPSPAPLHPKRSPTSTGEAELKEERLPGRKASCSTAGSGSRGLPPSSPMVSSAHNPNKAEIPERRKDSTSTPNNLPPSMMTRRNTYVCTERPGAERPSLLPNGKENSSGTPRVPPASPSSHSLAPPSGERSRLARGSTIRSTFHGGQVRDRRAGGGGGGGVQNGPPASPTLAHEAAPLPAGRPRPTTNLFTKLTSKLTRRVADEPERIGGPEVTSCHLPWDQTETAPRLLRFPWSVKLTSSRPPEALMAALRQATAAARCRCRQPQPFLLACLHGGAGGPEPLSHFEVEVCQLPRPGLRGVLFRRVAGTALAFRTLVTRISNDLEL
The note with it: at 0.1 µM.

Assay [3] deals with T1, MAP/microtubule affinity-regulating kinase 4 (Homo sapiens). The note with it: at 1 µM.
Assay [4] concerns the target Maternal embryonic leucine zipper kinase (Homo sapiens) (UniProt Q14680). The following applies: at 0.1 µM.
Assay [5] shares this target. The note with it: at 1 µM.
Assay [6] concerns the target MAP kinase-interacting serine/threonine-protein kinase 1 (Homo sapiens) (UniProt Q9BUB5). The note with it: at 0.1 µM.
Assay [7] has the same target. The following applies: at 1 µM.
For assay [8], the target named is MAP kinase-interacting serine/threonine-protein kinase 2 (Homo sapiens) (UniProt Q9HBH9). The following applies: at 0.1 µM.
Assay [9] shares this target. The note with it: at 1 µM.
In assay [10] the target is Serine/threonine-protein kinase MARK2 (Homo sapiens) (UniProt Q7KZI7). The following applies: at 0.1 µM.
Assay [11] has the same target. The following applies: at 1 µM.
The target in assay [12] is PAS domain-containing serine/threonine-protein kinase (Homo sapiens) (UniProt Q96RG2). The note with it: at 0.1 µM.
Assay [13] has the same target. The note with it: at 1 µM.
In assay [14] the target is Phosphorylase b kinase gamma catalytic chain, skeletal muscle/heart isoform (Homo sapiens) (UniProt Q16816). The note with it: at 0.1 µM.
Assay [15] shares this target. The following applies: at 1 µM.
The target of assay [16] is T2, Phosphorylase b kinase gamma catalytic chain, liver/testis isoform (Homo sapiens) (UniProt P15735).
T2 sequence (whole entry): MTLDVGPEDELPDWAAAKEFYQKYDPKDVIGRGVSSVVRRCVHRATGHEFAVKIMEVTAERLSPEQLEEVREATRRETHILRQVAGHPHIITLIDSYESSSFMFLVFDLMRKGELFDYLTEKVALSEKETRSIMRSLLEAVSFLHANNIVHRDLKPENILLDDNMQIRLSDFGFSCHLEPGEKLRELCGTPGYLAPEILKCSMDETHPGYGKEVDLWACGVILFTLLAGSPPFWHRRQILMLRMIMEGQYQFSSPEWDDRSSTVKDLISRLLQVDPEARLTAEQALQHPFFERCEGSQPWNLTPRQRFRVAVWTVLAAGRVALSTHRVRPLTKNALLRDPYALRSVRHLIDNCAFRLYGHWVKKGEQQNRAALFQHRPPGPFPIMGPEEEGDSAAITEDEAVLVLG
The note with it: at 0.1 µM.

For assay [17], the target named is T2, Phosphorylase b kinase gamma catalytic chain, liver/testis isoform (Homo sapiens). The note with it: at 1 µM.
In assay [18] the target is Serine/threonine-protein kinase pim-1 (Homo sapiens) (UniProt P11309). The note with it: at 0.1 µM.
The target is the same in assay [19]. The following applies: at 1 µM.
Assay [20] addresses Serine/threonine-protein kinase pim-2 (Homo sapiens) (UniProt Q9P1W9). The following applies: at 0.1 µM.

Chain of MAP kinase-interacting serine/threonine-protein kinase 2 (Homo sapiens) (Q9HBH9 whole entry, looked up): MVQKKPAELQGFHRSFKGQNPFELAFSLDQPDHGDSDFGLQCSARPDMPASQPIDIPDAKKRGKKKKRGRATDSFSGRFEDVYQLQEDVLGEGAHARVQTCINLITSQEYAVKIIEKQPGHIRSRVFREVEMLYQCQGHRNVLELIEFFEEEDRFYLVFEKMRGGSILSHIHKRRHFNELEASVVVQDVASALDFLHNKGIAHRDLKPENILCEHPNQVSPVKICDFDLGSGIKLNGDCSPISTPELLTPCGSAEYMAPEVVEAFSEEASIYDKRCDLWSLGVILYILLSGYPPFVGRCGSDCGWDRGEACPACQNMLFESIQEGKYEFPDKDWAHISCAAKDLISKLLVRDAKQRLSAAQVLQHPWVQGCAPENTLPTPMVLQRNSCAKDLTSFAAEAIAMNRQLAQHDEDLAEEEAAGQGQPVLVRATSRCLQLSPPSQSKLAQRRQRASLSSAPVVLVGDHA
Chain of Serine/threonine-protein kinase pim-2 (Homo sapiens) (Q9P1W9 whole entry, looked up): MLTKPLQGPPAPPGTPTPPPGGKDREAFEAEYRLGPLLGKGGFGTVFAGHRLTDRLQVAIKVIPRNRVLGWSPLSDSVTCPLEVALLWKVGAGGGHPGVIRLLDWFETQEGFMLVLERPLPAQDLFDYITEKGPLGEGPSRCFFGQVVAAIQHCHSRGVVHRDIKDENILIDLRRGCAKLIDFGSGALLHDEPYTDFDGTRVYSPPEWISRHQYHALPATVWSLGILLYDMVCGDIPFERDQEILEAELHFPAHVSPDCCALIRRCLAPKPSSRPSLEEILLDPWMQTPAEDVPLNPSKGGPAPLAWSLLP
Chain of Phosphorylase b kinase gamma catalytic chain, skeletal muscle/heart isoform (Homo sapiens) (Q16816 whole entry, looked up, canonical isoform): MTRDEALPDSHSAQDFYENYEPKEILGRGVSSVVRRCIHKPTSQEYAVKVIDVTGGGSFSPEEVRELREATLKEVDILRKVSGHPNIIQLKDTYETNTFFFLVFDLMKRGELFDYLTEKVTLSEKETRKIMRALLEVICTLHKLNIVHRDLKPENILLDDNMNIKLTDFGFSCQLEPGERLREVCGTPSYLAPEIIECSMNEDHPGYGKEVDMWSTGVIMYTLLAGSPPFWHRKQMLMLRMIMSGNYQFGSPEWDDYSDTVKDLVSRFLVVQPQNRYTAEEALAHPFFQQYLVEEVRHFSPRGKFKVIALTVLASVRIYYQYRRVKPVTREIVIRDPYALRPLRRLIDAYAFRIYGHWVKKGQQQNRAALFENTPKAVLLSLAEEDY
Chain of Serine/threonine-protein kinase MARK2 (Homo sapiens) (Q7KZI7 whole entry): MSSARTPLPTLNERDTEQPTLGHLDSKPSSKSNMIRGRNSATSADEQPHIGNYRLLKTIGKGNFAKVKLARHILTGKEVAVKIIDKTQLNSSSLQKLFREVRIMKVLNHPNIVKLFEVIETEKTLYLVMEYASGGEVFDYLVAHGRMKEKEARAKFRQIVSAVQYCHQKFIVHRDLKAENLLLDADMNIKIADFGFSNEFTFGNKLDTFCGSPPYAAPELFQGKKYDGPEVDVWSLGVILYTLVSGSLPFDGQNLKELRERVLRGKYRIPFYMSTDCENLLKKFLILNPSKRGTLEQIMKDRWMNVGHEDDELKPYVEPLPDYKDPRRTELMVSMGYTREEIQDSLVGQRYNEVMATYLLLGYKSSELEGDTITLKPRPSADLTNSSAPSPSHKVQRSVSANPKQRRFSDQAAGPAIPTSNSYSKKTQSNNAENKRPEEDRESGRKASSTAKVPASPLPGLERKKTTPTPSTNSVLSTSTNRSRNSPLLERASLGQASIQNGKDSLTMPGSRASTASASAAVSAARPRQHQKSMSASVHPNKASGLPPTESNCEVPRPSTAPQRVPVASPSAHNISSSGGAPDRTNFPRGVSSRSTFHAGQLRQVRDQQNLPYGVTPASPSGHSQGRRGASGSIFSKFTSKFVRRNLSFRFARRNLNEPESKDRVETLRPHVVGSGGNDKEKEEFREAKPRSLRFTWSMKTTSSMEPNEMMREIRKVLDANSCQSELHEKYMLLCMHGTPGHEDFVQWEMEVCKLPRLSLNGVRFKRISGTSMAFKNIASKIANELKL
Chain of MAP kinase-interacting serine/threonine-protein kinase 1 (Homo sapiens) (Q9BUB5 whole entry, looked up): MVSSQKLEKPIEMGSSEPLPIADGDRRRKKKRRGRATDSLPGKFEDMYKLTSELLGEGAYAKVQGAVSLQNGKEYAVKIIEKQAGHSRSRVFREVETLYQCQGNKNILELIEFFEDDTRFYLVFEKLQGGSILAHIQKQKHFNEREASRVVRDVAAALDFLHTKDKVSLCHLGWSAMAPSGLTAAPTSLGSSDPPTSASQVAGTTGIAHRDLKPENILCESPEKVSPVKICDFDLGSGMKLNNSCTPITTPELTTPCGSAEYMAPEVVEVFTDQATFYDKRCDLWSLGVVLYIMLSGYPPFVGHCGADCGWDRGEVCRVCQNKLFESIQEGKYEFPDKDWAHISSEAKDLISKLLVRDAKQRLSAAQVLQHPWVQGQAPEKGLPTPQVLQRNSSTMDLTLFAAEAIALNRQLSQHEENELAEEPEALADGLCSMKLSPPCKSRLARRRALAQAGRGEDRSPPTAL
Chain of Serine/threonine-protein kinase pim-1 (Homo sapiens) (P11309 whole entry, looked up): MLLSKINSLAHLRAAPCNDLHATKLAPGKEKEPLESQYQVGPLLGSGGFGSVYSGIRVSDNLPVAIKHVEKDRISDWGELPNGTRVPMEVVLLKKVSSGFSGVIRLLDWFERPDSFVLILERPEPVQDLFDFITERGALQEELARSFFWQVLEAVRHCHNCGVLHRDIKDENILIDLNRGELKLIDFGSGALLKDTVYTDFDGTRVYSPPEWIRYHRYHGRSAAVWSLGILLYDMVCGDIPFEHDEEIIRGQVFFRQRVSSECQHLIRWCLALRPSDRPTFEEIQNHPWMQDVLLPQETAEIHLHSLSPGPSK
Chain of MAP/microtubule affinity-regulating kinase 3 (Homo sapiens) (P27448 whole entry, looked up): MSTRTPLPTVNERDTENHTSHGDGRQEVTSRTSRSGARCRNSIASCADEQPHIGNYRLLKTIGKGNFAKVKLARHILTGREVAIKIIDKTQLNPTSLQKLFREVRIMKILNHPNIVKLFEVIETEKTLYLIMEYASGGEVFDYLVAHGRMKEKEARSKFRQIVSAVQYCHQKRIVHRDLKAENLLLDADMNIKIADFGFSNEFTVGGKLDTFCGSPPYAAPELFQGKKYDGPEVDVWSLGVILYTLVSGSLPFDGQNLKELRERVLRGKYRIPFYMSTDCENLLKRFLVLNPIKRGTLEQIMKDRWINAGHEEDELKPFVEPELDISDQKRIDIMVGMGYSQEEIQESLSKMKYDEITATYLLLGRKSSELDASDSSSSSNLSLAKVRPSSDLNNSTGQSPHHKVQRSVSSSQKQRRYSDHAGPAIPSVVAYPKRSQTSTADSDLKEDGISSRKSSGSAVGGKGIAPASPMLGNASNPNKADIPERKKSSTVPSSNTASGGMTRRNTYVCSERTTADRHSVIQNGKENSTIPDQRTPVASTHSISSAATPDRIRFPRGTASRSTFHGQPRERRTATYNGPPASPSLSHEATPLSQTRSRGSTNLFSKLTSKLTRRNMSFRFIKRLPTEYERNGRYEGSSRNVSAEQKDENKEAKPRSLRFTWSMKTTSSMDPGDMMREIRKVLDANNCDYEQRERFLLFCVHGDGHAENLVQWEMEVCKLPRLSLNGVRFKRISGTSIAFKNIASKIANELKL
Chain of PAS domain-containing serine/threonine-protein kinase (Homo sapiens) (Q96RG2 whole entry, the tested form may be a part): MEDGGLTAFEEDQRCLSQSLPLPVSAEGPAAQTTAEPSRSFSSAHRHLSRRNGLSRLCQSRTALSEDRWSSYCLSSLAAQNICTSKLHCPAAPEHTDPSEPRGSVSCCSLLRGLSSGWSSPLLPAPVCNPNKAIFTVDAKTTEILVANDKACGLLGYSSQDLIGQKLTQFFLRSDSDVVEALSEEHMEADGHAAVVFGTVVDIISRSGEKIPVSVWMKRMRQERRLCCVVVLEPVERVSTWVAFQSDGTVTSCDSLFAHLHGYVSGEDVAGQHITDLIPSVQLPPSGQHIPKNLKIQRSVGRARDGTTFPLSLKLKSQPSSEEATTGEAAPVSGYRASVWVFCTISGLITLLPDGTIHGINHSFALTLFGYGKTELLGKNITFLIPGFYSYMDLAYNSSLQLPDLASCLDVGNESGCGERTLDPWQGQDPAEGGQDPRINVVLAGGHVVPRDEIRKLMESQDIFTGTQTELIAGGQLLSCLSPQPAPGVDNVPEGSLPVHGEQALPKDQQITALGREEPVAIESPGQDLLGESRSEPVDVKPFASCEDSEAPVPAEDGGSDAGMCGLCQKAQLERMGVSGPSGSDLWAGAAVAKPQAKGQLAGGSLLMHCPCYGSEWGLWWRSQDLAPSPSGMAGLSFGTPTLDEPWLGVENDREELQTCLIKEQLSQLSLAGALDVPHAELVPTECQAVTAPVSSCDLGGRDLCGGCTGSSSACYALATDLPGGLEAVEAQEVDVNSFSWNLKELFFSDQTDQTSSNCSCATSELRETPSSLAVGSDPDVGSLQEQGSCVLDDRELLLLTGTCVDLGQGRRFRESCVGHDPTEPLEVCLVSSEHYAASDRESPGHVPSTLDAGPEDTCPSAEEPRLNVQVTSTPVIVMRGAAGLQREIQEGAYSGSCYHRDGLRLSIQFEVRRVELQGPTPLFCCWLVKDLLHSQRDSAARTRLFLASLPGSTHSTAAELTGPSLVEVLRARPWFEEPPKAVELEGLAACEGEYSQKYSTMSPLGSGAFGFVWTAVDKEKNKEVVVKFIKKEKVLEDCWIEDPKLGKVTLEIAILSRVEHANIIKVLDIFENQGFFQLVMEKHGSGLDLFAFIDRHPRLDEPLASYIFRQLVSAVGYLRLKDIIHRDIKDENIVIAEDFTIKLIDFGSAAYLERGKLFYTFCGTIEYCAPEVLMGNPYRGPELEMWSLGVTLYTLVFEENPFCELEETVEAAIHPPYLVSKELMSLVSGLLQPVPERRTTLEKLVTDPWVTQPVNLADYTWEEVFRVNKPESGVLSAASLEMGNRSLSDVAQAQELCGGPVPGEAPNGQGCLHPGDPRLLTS

Regarding `O=C(Nc1n[nH]c2cc(-c3ccc(F)cc3)ccc12)C1CC1`, the inhibition in assay [1] is 4.76%; in [2] it was 2%; in assay [3] it was 3.26%; in assay [4] it was 4.84%; in [5] it was 8.01%; in assay [6] it was 4.85%. The inhibition in assay [7] was 25.8%; in [8], 1.37%; in assay [9] it was 7.23%; in assay [10] it was 1.15%; in assay [11], 2.24%; in assay [12] it was -0.52%. Further, the inhibition is -1.02% in [13]; 3.89% in assay [14]; 6.4% in [15]; 6.96% in assay [16]; 2.35% in assay [17]; 0.88% in assay [18]. In addition, the inhibition in assay [19] was 3.11%; in assay [20], -0.18%.

Turning to `FC(F)(F)c1cccc(-c2nn3ncccc3c2-c2ccnc(Nc3ccc4c(c3)OCCO4)n2)c1`, the inhibition in assay [1] turned out to be 3.45%; in [2], 0.66%; in assay [3], 1.99%; in [4], 1.43%; in [5], 4.99%; in assay [6] it was 1.74%. In addition, the inhibition in [7] is 3.33%; in [8], 0.83%; in assay [9] it was 1.61%; in assay [10], -1.11%; in assay [11], 1.86%; in [12], 0.04%. Besides, the inhibition was -1.92% in assay [13]; -0.01% in [14]; 2.06% in assay [15]; 1.75% in assay [16]; 0.4% in assay [17]; 0.41% in assay [18]. For the same compound, the figures for the inhibition in assay [19] and in assay [20] were 0.7% and -0.06%, respectively.

As to `[O-][S+]1CCN(Cc2ccc(-c3ccc4ncnc(Nc5ccc(OCc6cccc(F)c6)c(Cl)c5)c4c3)o2)CC1`, the inhibition came out at 1.78% in assay [1]; 3.49% in assay [2]; 3.99% in assay [3]; 7.16% in [4]; 5.89% in [5]; 2.71% in assay [6]. Also, the inhibition in [7] came out at 6.2%; in assay [8] it was 1.46%; in [9] it was 6.51%; in assay [10], 2.19%; in assay [11] it was 2.61%; in assay [12] it was 0.34%. Also, the inhibition in assay [13] turned out to be 0.46%; in assay [14], 5.93%; in assay [15], 8.77%; in assay [16], 7.01%; in assay [17] it was 6.77%; in assay [18], 0.76%. Besides, the figures for the inhibition in assay [19] and in [20] were 2.24% and 0.73%, respectively.

With `COc1cc(Nc2nccc(Nc3ccc4c(C)n[nH]c4c3)n2)cc(OC)c1OC`, the inhibition in [1] came out at 9.39%; in assay [2] it was 1.78%; in assay [3], 8%; in assay [4] it was 3.21%; in assay [5], 8.73%; in assay [6] it was 2.01%. Moreover, the inhibition came out at 13.5% in [7]; 2.68% in assay [8]; 19.2% in [9]; 1.57% in [10]; 8.17% in [11]; 1.32% in assay [12]. Moreover, the inhibition in assay [13] is 0.33%; in assay [14], -0.65%; in [15], 5.26%; in assay [16], 2.27%; in assay [17], 0.52%; in assay [18], 1.13%. The inhibition was 1.26% in assay [19] and 1.46% in assay [20].

For `NS(=O)(=O)c1ccc(Nc2ncc(-c3ccccc3)o2)cc1`, the inhibition in assay [1] was 12.2%; in assay [2] it was 2.7%; in assay [3], 10.9%; in assay [4], 1.52%; in assay [5], 0.94%; in assay [6], 4.26%. Moreover, the inhibition in assay [7] was 21.3%; in [8], 3.92%; in assay [9], 18.9%; in [10] it was 2.35%; in assay [11] it was 7.59%; in assay [12] it was -0.04%. Also, the inhibition in assay [13] is -0.31%; in assay [14], 3.92%; in assay [15], 18.4%; in [16], 4.88%; in [17], 7.08%; in [18], 0.17%. Besides, the figures for the inhibition in [19] and in assay [20] were 0.64% and -0.58%, respectively.

Consider `CCN1CCC(CC(=O)Nc2n[nH]c3nnc(-c4cccc(F)c4F)cc23)CC1`, for which the inhibition is 2.57% in assay [1]; 2.32% in [2]; 2.11% in assay [3]; 3.71% in [4]; 2.39% in assay [5]; 1.66% in assay [6]. In addition, the inhibition in [7] is 2.05%; in assay [8], 1.98%; in [9], 2.98%; in [10], -2.03%; in [11], 1.15%; in assay [12], 0.77%. Further, the inhibition was found to be 1.59% in [13]; 5.02% in assay [14]; 5.09% in assay [15]; 3.86% in assay [16]; 4.27% in assay [17]; 0.56% in assay [18]. Besides, the inhibition in [19] was 0.7%; in assay [20] it was 0.39%.

`CN(C)CCOc1ccc(-c2nc(-c3ccncc3)c(-c3ccc4c(c3)CC/C4=N\O)[nH]2)cc1`: the inhibition in assay [1] was 4.44%; in assay [2], 0.44%; in [3], 2.12%; in assay [4] it was 1.61%; in assay [5], 3.61%; in assay [6], 1.3%. For the same compound, the inhibition in [7] was 7.41%; in assay [8], 1.42%; in assay [9], 5.3%; in assay [10] it was 1.34%; in assay [11], 0.92%; in assay [12], -0.26%. The inhibition in assay [13] was 0.36%; in assay [14], 1.18%; in assay [15] it was 7.7%; in [16], 3.65%; in assay [17], 5.28%; in assay [18], 1.13%. Further, the results for the inhibition in assay [19] and in [20] were 1.48% and -0.23%, respectively.

The values are drawn from ChEMBL document CHEMBL1961873, “Compounds: GSK PKIS; Assays: Nanosyn kinase panel” (2012).
